Six targets from the supplement of paper PMC10849652 can be followed below.

Holding throughout (assay): log2 fold change, soluble protein after heating vs DMSO (PISA); higher = thermal stabilisation; K562 cells, 10 uM, 30 min; active = over 0.2 and 3.5 SD of the protein, either way, in both replicates (recomputed)
Compound in one assay: Cc1ccc(NC(=O)c2ccc(CN3CC[C@H](N(C)C)C3)c(C(F)(F)F)c2)cc1Nc1nccc(-c2cncnc2)n1 [bafetinib]
In short, it runs like this:
(§1)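 K562 cells at 2×10^6 cells/mL were treated for 30 min with 10 μM compound, and aliquots were heated for 3 min over 48°C-58°C before pooling. Extraction used PBS with 0.5% NP-40 at 4°C, and soluble protein was the supernatant after 21,000xg for 90 min, measured by TMTpro 16plex LC-MS/MS with channel sums equalised. Thermal stability values, relative to control samples and from duplicates, are log2 fold changes.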

Compound in assay [1]: NC(=O)c1cnc(N[C@@H]2CCCC[C@@H]2N)nc1Nc1cccc(-n2nccn2)c1
In short, it runs like this:
as §1

Compound in a further assay: O=C(CCCCCCNC(=O)c1cnc(N(c2ccccc2)c2ccccc2Cl)nc1)NO [citarinostat]
The method in brief:
as §1

Compound in assay [2]: c1cc(OCCN2CCCCC2)cc(-c2n[nH]c3ccc(-c4nnc[nH]4)cc23)c1
The method in brief:
as §1

Compound in assay [3]: Cc1cccc(CC(=O)N2CCc3c2ccc(-c2cn(C)c4ncnc(N)c24)c3F)n1
In short, it runs like this: as §1

Compound in the next assay: Cc1nc(Nc2ncc(C(=O)Nc3c(C)cccc3Cl)s2)cc(N2CCN(CCO)CC2)n1 [dasatinib]
In short, it runs like this: as §1

Compound in assay [4]: Cn1cc(-c2ccc3c(c2)CCN3C(=O)Cc2cccc(C(F)(F)F)c2)c2c(N)ncnc21
In short, it runs like this: as §1

Compound in a further assay: FC(F)(F)c1ccc(/C=C/c2nc(COc3ccc(CCCCn4ccnn4)cc3)co2)cc1 [mubritinib]
The method in brief:
as §1

Compound in assay [5]: NC1(c2ccc(-c3nc4ccn5c(=O)[nH]nc5c4cc3-c3ccccc3)cc2)CCC1
In short, it runs like this: as §1

Compound in assay [6]: NCC(=O)Nc1ccc(-n2nc(C(F)(F)F)cc2-c2ccc3c(ccc4ccccc43)c2)cc1
The method in brief: as §1

Compound in another assay: O=C(CCCCCCC(=O)Nc1ccccc1)NO [vorinostat]
In short, it runs like this:
as §1

Compound in the next assay: O=C(O)c1ccc2c(c1)nc(Nc1cccc(Cl)c1)c1ccncc12 [silmitasertib]
The method in brief:
as §1

Compound in assay [7]: O=C1NC(=O)C(c2cnc3ccccn23)=C1c1cn2c3c(cc(F)cc13)CN(C(=O)N1CCCCC1)CC2
The method in brief: as §1

Compound in assay [8]: Cn1cc(-c2ccc3nnc(C(F)(F)c4ccc5ncccc5c4)n3n2)cn1
In short, it runs like this:
as §1

Compound in another assay: Cn1cncc1[C@@](N)(c1ccc(Cl)cc1)c1ccc2c(c1)c(-c1cccc(Cl)c1)cc(=O)n2C [tipifarnib]
The method in brief: as §1

Compound in assay [9]: NC(=O)Nc1cc(-c2cccc(F)c2)sc1C(=O)N[C@H]1CCCNC1
In short, it runs like this: as §1

Compound in a further assay: Nc1ccccc1NC(=O)c1ccc(CNC(=O)OCc2cccnc2)cc1 [entinostat]
In short, it runs like this:
as §1

Compound in a further assay: Cc1cn(-c2cc(NC(=O)c3ccc(C)c(Nc4nccc(-c5cccnc5)n4)c3)cc(C(F)(F)F)c2)cn1 [nilotinib]
The method in brief: as §1

Compound in assay [10]: Cc1nc(Nc2n[nH]c3c2CN(C(=O)N[C@H](CN(C)C)c2ccccc2)C3(C)C)c2sccc2n1
The method in brief: as §1

Compound in assay [11]: Cc1ncc(-c2ccnc(Nc3ccc(S(C)(=O)=O)cc3)n2)n1C(C)C
The method in brief: as §1

The full data set covers some 7,900 targets. This sample favours those with a hit. About 0.6% of all pairs of compound and target were hits. A number with no mark means an inactive call.

Sequence of UniProt A6NEQ0 (A6NEQ0 whole entry, looked up): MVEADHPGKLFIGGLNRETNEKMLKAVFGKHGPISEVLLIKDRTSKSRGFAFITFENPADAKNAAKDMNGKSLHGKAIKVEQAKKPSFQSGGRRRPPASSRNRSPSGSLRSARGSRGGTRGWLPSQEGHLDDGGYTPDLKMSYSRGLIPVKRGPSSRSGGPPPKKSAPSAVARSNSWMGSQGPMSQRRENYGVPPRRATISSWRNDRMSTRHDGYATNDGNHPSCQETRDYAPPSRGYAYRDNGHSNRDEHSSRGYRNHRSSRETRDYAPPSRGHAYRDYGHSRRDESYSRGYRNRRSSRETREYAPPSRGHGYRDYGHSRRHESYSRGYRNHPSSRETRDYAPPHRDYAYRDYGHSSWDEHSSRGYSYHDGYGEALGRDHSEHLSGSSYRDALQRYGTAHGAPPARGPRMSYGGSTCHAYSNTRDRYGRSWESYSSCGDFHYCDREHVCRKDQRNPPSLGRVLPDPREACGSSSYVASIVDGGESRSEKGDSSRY
Sequence of UniProt A1X283 (A1X283 whole entry, looked up): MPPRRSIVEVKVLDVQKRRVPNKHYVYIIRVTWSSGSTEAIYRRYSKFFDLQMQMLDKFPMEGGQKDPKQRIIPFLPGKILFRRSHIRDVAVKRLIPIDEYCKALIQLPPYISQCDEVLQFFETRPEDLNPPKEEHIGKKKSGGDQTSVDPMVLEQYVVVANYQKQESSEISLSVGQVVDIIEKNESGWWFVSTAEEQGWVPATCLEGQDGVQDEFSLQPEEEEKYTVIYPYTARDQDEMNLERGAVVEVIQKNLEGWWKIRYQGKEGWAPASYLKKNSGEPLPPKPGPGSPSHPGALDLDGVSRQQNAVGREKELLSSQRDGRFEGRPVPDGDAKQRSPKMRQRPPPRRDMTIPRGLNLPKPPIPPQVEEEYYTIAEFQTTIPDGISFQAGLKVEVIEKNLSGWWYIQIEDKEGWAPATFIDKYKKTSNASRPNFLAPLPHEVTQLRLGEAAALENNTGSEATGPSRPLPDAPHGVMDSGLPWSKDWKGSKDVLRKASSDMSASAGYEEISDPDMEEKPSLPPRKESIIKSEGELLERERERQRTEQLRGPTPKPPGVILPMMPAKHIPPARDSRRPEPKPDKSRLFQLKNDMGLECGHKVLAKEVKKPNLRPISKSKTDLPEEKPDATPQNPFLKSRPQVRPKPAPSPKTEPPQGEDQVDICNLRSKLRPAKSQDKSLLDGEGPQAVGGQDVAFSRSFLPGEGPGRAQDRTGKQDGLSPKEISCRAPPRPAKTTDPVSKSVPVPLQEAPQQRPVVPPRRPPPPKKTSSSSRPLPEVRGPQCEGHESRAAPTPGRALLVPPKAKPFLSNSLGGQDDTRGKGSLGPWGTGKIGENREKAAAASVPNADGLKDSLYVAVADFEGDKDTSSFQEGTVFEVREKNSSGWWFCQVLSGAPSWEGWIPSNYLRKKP
Sequence of UniProt P04049 (P04049 whole entry, looked up): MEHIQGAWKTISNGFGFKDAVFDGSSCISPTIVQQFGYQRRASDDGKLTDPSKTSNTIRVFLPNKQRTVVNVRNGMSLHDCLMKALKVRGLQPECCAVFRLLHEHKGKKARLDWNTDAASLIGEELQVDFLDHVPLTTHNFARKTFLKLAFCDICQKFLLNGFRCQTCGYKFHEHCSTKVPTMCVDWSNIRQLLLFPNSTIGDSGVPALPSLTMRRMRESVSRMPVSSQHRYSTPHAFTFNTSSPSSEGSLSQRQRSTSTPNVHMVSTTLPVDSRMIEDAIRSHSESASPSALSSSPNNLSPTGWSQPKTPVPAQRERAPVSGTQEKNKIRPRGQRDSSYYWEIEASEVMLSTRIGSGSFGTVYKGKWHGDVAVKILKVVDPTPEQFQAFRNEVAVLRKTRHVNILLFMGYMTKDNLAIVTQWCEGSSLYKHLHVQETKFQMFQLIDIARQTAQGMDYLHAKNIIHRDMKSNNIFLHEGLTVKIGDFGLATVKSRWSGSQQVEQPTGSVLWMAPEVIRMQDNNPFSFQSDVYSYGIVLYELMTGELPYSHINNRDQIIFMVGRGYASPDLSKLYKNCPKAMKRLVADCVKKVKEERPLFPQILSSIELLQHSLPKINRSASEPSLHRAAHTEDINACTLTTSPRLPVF
Sequence of UniProt Q7L099 (Q7L099 whole entry, looked up): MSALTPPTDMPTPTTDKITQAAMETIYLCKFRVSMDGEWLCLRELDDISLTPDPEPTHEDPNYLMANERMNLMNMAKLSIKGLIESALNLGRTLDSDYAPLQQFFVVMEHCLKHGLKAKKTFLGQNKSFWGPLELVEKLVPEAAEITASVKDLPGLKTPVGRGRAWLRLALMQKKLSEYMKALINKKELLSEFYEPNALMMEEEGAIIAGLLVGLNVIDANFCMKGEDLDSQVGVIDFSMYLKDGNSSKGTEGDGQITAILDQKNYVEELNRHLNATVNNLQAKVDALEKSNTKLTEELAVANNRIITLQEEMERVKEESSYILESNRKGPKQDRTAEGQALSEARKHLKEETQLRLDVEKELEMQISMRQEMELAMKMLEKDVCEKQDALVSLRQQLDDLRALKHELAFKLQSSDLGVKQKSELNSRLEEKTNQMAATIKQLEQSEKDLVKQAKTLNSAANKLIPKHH
Sequence of UniProt Q86X27 (Q86X27 whole entry, looked up): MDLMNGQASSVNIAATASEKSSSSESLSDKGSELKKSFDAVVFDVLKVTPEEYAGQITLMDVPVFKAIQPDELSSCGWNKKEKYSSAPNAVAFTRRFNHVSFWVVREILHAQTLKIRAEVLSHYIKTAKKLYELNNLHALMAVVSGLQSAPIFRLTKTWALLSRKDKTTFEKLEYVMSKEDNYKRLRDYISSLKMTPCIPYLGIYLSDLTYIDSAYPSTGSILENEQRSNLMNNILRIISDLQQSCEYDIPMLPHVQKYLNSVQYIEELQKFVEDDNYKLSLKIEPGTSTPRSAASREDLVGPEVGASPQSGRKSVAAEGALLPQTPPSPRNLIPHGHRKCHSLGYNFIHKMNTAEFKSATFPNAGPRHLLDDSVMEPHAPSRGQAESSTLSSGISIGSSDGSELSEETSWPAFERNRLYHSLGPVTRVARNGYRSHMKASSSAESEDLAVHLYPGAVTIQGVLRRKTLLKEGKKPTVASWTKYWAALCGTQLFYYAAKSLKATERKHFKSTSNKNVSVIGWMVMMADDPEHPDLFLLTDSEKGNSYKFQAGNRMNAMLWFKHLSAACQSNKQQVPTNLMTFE
Sequence of UniProt Q9H4P4 (Q9H4P4 whole entry, looked up): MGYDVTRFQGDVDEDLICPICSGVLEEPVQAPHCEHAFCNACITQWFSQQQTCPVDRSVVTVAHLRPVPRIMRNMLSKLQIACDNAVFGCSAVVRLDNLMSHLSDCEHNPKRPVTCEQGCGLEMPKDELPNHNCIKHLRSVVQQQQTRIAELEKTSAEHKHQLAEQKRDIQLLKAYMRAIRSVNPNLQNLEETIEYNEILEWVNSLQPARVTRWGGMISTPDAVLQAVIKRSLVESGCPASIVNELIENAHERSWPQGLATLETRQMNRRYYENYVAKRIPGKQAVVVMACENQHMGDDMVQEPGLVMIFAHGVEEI

Turning to RNF41 (UniProt Q9H4P4), the log2 fold change was -0.09 with bafetinib, 0.082 in assay [1], 0.044 with citarinostat and -0.018 in assay [2].

With RALGPS2 (UniProt Q86X27), the log2 fold change in the assay with bafetinib is -0.072; in assay [3], -0.001; with dasatinib, -0.011; in assay [4], 0.043; with mubritinib it was -0.198; in assay [1] it was 0.258. Moreover, the log2 fold change in assay [5] is -0.08; in assay [6], 0.175; with vorinostat it was 0.074; with citarinostat, 0.219; with silmitasertib it was 0.089; in assay [7], 0.34. Also, in assay [2], the log2 fold change was -0.153.

As for RAF1 isoform 2 (UniProt P04049), the log2 fold change with bafetinib was -0.062; in assay [3] it was -0.168; with dasatinib, -0.191; in assay [4] it was 0.181; in assay [8], -0.144; in the assay with tipifarnib, -0.185. The log2 fold change with mubritinib is -0.286; in assay [9], -0.208; in assay [1], -0.012; in assay [5], 0.086; in assay [6] it was -0.017; in the assay with entinostat it was -0.033. For the same target, the log2 fold change with vorinostat is 0.069; with citarinostat it was -0.037; in the assay with silmitasertib, -0.033; in assay [7] it was -0.13; in assay [2] it was -0.133.

On to RBMY1E (UniProt A6NEQ0), for which the log2 fold change with bafetinib was -0.041; in assay [3] it was 0.219; in the assay with nilotinib, 0.009; in [10], -0.038; in [11] it was 0.026; in [4], 0.29. For the same target, the log2 fold change was -0.164 in [8]; -0.016 with tipifarnib; 0.192 with mubritinib; -0.246 in assay [5]; 0.07 with vorinostat; 0.063 with citarinostat. For the same target, the log2 fold change with silmitasertib is -0.156; in assay [2], -0.081.

As to RUFY3 isoform 3 (UniProt Q7L099), the log2 fold change in assay [3] was -0.018; with nilotinib, -0.16; in assay [10], 0.045; with dasatinib it was -0.271; in assay [11], 0.052; in assay [4] it was 0.024. The log2 fold change was 0.134 in [8]; -0.116 in the assay with tipifarnib; 0.043 with mubritinib; -0.032 in [9]; -0.022 in [1]; -0.05 in assay [5]. Further, the log2 fold change in [6] was -0.014; with entinostat it was 0.143; in the assay with vorinostat, 0.071; in the assay with citarinostat it was 0.089; with silmitasertib, 0.1; in [2] it was 0.013.

Take SH3PXD2B (UniProt A1X283): the log2 fold change is -0.954 (active) with bafetinib; -0.058 in assay [3]; -0.124 with nilotinib; 0.129 in assay [10]; -0.152 in [11]; 0.024 in [4]. In addition, the log2 fold change was 0 with mubritinib; 0.066 in assay [9]; 0.248 in assay [1]; -0.082 in [5]; 0.052 in assay [6]; -0.056 with entinostat. The log2 fold change is -0.128 with vorinostat; 0.032 with citarinostat; -0.108 with silmitasertib; 0.009 in [7]; 0.026 in assay [2].
